Here are results for 29 molecules from PubChem BioAssay AID463229 (Broad Institute, 2010).

The whole screen tested about 2,300 compounds, of which about 2,100 (91%) were called active.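 How the source made its calls: active means compounds raising the signal whose fitted half-maximal concentration is at or below their top tested dose (cut at about 25 µM in these data); inconclusive means flat fit at 30 to 70% activity, or a poor fit; inactive means the rest.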 So high a share suggests a set chosen from earlier hits. A selection follows. Measured potencies and affinities stand elsewhere.

This experiment in a line: cytokine-free beta-cell viability effect – INS-1E rat cells, ATP luminescence, cherry pick, counter-screen for beta-cell apoptosis protection project, dose response (AID 463229).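 Further: 0% = median of neutral control wells and 100% = median of positive control wells.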 The settings on record: INS-1E rat beta cells, no cytokines, CellTiter-Glo ATP, 48 h; series mostly up to 26 µM; activity change (ATP luminescence): at the top concentration.
Regarding `N#Cc1ccc(-c2csc(NNC(=O)c3ccccc3)n2)cc1`, the “activity change (ATP luminescence)” value is 2.98% (inactive).
On to `CCn1c(=O)c(C(=O)Nc2ccccn2)c(O)c2ccccc21`, for which the “activity change (ATP luminescence)” value was -29.2% (inactive).
Then `COc1ccc(CN2CCN(CCSc3ccc(C)cc3)CC2)c(OC)c1OC`, with 5.52% (inactive).
Next, `CCOC(=O)C1(Cc2cccc(Cl)c2)CCCN(C(=O)c2ccc(COC)s2)C1` (centres undefined): -0.609% (inactive); `CN(C)CCCNc1cc(C(C)(C)C)nc2c(-c3ccccc3)cnn12`: 72.4% (inactive); `Cc1ccc2c(c1)Sc1c(ccc3ccccc13)N2`: -31% (inactive).
Regarding `COc1ccc(C(=O)c2c(C)c3ccccc3n2CC(O)CNC(C)C)cc1` (centres undefined), the “activity change (ATP luminescence)” value was -0.686% (inactive).
As for `COc1ccc(S(=O)(=O)Nc2ccc(O)c3ccccc23)cc1`, the “activity change (ATP luminescence)” value was 148% (inactive).
Next, `CN(Cc1ccccc1)C(=O)c1nc2ccccn2c1CN1CCCC1c1nccs1` (centres undefined): 0.597% (inactive).
Turning to `CCn1c(=O)c([N+](=O)[O-])c(N2CCN(Cc3ccc4c(c3)OCO4)CC2)c2ccccc21`, the “activity change (ATP luminescence)” value was -14.7% (inactive).
Next, `O=C(C(Sc1ccccc1)c1ccccc1)N1CCN(c2ccccc2F)CC1` (centres undefined): -5.26% (inactive).
Next, `COc1ccc(N2CC(C(=O)N3CCN(c4ccccc4F)CC3)CC2=O)cc1` (centres undefined): -80.3% (inactive); `Cc1occc1C(=O)N1CCCC(N2CCN(c3cccc(C(F)(F)F)c3)CC2)C1` (centres undefined): -1.48% (inactive).
Next, `CC#CC[N+](C)(C)CCCCCCCC`: 18.9% (inactive); `OCCN1CCN(C2Cc3cc(Cl)ccc3Sc3ccc(Cl)cc32)CC1` (centres undefined) (tested in a mixture with another compound): -11% [at 12 µM] (inactive).
For `O=[N+]([O-])c1cccc(/C=N/n2cnnc2)c1`, the “activity change (ATP luminescence)” value was 2.06% (inactive).
Consider `CC(C)NC(=S)NC(c1ccccc1)(c1ccccc1)c1ccccc1`, for which the “activity change (ATP luminescence)” value is 78.9% (inactive).
Next, `CC1CCN(C(=O)CCNS(=O)(=O)c2ccc(Br)cc2)CC1`: -19% (inactive); `COc1ccc(Br)cc1CN(C)CC(=O)NCc1ccc(F)cc1`: -0.267% (inactive); `Cc1nn(-c2ccccc2)c(C)c1NC(=O)COc1ccc(Br)cc1Cl`: -4.05% (inactive).
Then `CCSC1=NCCN1C(=O)C(C)(C)Oc1ccc(Cl)cc1`, with -6.11% (inactive); and `Cc1cccc(C)c1NC(=O)CNC(=O)c1c(C)nn(C)c1Cl`, with -25.8% (inactive); and `Cc1cccc(NC(=S)Nc2ccc3cn[nH]c3c2)c1`, with 0.629% (inactive).
Next, `NC(=S)N/N=C/c1c(O)ccc2ccccc12`: 4.57% (inactive); `Cc1ccc(O)c(/C=N/NC(=O)c2[nH]ncc2Br)c1`: -11.4% (inactive); `COc1ccc(N(C)S(=O)(=O)c2cccc(C(=O)Nc3nc(C)c(C(C)=O)s3)c2)cc1`: -3.12% (inactive).
Turning to `O=C(c1ccco1)c1coc2c1cc(O)c1ccccc12`, the “activity change (ATP luminescence)” value is -3.38% (inactive).
Next, `Cc1ccc2c(C)nc(Nc3nc(CSc4nc5ccccc5[nH]4)cc(=O)[nH]3)nc2c1`: 56.1% (inactive).
Then `Cc1ccc(C(=O)N/C(=C\c2ccc(-c3ccccc3[N+](=O)[O-])o2)C(=O)NCCCN2CCOCC2)cc1`, with -20.3% (inactive).
